Assay outcomes (PubChem)
Shown is part of a subset that was picked to be rich in hits.
GBA enhancer: increases beta-glucosidase activity in Gaucher fibroblasts; L444P Gaucher fibroblasts, 4-MU-glucoside fluorescence, 3 days; AID 784; activation, % at 10 µM; hit rate 0.44% among 30,000; P04062; in the data active = activation above about 65%;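 also: 0% = vehicle wells and 100% = positive control wells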
Target sequence (P04062 whole entry L483P): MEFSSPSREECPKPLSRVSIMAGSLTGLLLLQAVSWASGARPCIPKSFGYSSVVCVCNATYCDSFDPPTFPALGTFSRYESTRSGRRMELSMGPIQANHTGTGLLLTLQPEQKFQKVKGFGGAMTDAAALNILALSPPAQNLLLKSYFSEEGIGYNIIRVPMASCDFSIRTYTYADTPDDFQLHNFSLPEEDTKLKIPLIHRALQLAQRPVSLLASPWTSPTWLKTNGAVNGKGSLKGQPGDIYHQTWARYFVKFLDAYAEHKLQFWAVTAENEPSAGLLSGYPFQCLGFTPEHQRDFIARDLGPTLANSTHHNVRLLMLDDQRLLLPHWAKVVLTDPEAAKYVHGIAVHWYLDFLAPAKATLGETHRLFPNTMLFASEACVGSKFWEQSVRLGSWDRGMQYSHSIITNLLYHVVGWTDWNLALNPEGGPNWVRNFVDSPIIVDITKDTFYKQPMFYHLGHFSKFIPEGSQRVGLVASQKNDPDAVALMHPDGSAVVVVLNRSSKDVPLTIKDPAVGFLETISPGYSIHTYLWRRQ
The depositor's hits bear a star.

SMILES | GBA enhancer
CCOC(=O)Cn1cc(C(=O)c2cccs2)c2ccccc21 | -11
O=S(=O)(NCCc1csc(-c2ccccc2)n1)c1ccc2c(c1)OCCO2 | 54
CCC(C)n1cnc2c(c1=O)c1nc3ccccc3nc1n2-c1ccc2c(c1)OCCO2 (stereo unspecified) | -88
COC(=O)c1cn(C(=O)c2cccs2)c2ccccc12 | 89*
CCNC(=O)c1cc2c(=O)n3cccc(C)c3nc2n1C | -18
CCN(CC)C(=O)CSc1nnc(-c2ccco2)n1Cc1ccco1 | -8
COC(=O)c1cccc(S(=O)(=O)N2CCN(c3nc4ccccc4s3)CC2)c1 | -20
O=C(CSc1nnc(-c2ccccn2)n1Cc1ccccc1)Nc1ccc2c(c1)OCO2 | -30
CN(C)C(C(=O)NC1CCCCC1)c1ccc(Cl)cc1 (stereo unspecified) | -23
Cn1ccnc1SCC(=O)N(C1CCCCC1)C1CCCCC1 | -6
COC(=O)c1cccc(N(C(=O)c2cnccn2)C(C(=O)NCc2ccccc2)c2ccco2)c1 (stereo unspecified) | 10
O=c1oc2c(CN3CCCCCC3)c(O)ccc2cc1-c1nc2ccccc2[nH]1 | 11
CCCCN(CCCC)S(=O)(=O)c1ccc(C(=O)Nc2nnc(CSC)o2)cc1 | 10
COc1cccc(C(c2nnnn2Cc2ccc(F)cc2)N2CCC(C(N)=O)CC2)c1OC (stereo unspecified) | 0
CCOc1cc2[nH]c(=O)n(CCCCC(=O)NC3CCCCC3)c(=O)c2cc1OCC | 8
Cc1cccc(Nc2nc(NCc3ccco3)nc(N3CCOCC3)n2)c1 | 35
COC(=O)n1c(SC)nc2ccccc21 | -10
COc1ccc(CNC(=O)CCCNS(=O)(=O)c2cccc3nonc23)cc1 | 183*
Cc1cc(C)nc(-n2nc(C)cc2NC(=O)c2cc3ccccc3oc2=O)n1 | 114*
CCn1c(SCc2nc(-c3ccc(OC)c(OC)c3)no2)nnc1-c1cccs1 | -30
O=C(CCCNS(=O)(=O)c1cccc2nsnc12)NCCc1ccccc1 | 3
O=C(CCCNS(=O)(=O)c1cccc2nsnc12)NCc1ccc(Cl)cc1 | -36
Cc1ccc(C)c(NC(=O)C2CC=CCC2C(=O)O)c1 (stereo unspecified) | 13
CCOc1ccccc1-n1c(SCC(=O)N(CC)CC)nnc1-c1ccccn1 | 0
CCOC(=O)N1CCC2(CC1)C(C#N)=C(N)Oc1c2c(C)nn1-c1cccc(Cl)c1 | 74*
SMILES | GBA enhancer
O=C(c1ccco1)N1CCN(CC(O)COc2ccc3oc4ccccc4c3c2)CC1 (stereo unspecified) | -13
Cc1ccccc1OCC(=O)N(Cc1cccs1)C1CCS(=O)(=O)C1 (stereo unspecified) | 147*
Cc1nnc(Sc2nc3c(c(=O)n(C)c(=O)n3C)n2Cc2ccc(Cl)cc2)s1 | -5
N#CN(CC(N)=O)c1nc(N2CCCCC2)nc(N2CCCCC2)n1 | -1
CCOc1cccc2cc(-c3csc(NC(=O)CCC(=O)N4CCN(C)CC4)n3)c(=O)oc12 | 10
CCOc1cc2[nH]c(=O)n(CC3CCC(C(=O)NC4CCCCC4)CC3)c(=O)c2cc1OCC (stereo unspecified) | 5
Cc1cccn2c(=O)c(C=Nc3ccccc3)c(NCCO)nc12 | -23
CC(=O)Nc1ccccc1C(=O)N1CC(C)OC(C)C1 (stereo unspecified) | -13
COC(=O)c1cc(Br)c(=O)n(Cc2cccnc2)c1 | -22
Cc1cc(C)nc(-n2nc(C)cc2NC(=O)c2cc(=O)c3ccccc3o2)n1 | 11
Cc1nc(CNS(=O)(=O)c2ccc3c(c2)OCCO3)cs1 | 5
CCOC(=O)C(C(C)=O)c1c(Br)c(O)c(O)c2c(C(=O)c3ccc(C)cc3)coc12 (stereo unspecified) | 7
Cc1ccc(C)c(NC(=O)C2CC(O)CN2C(=O)OC(C)(C)C)c1 (stereo unspecified) | 72*
COCc1nnc(NC(=O)c2ccc(S(=O)(=O)N3CCCCCC3)cc2)o1 | 2
Cc1cc(Cl)ccc1OC(C)C(=O)Nc1ccccc1N1CCOCC1 (stereo unspecified) | -28
CCC(C)n1cnc2c(c1=O)c1nc3ccccc3nc1n2Cc1ccc2c(c1)OCO2 (stereo unspecified) | 83*
CC(C)Oc1cccc(C(=O)Nc2ccccc2N2CCOCC2)c1 | 65*
O=C(O)CN1C(=O)CSc2ccccc21 | -8
Cc1cccc(NC(=O)C2CC(O)CN2C(=O)OCc2ccccc2)c1 (stereo unspecified) | 21
O=C(COC(=O)CCC(=O)c1cccs1)Nc1ccc(S(=O)(=O)N2CCOCC2)cc1 | -17
CC(=O)c1ccc2c(c1)Nc1ccccc1S2 | 71*
CCN1CCCC1CNC(=O)c1cc(NC(C)=O)c(N(C)C)cc1OC (stereo unspecified) | 3
CCOc1cc2[nH]c(=O)n(CCCCCC(=O)NCc3ccc4c(c3)OCO4)c(=O)c2cc1OCC | -23
O=C(c1cc(-c2cccnc2)nc2ccc(Br)cc12)N1CCC2(CC1)OCCO2 | -17
COc1ccccc1C(=O)N(Cc1cccs1)C1CCS(=O)(=O)C1 (stereo unspecified) | -21
SMILES | GBA enhancer
CC1Cc2cc(/C(O)=C3/C(=O)C(=O)N(CCCN(C)C)C3c3ccncc3)ccc2O1 (stereo unspecified) | 3
Cc1ccc(C(C(=O)NC2CCCCC2)N2CCCC2)cc1 (stereo unspecified) | 127*
COc1ccc(N(Cc2cc3ccc(C)cc3[nH]c2=O)C(C)=O)cc1 | -8
Cc1ccc(C)c(/C(O)=C2\C(=O)C(=O)N(CCCn3ccnc3)C2c2ccncc2)c1 (stereo unspecified) | 84*
O=S(=O)(NCc1csc(-c2cccnc2)n1)c1ccc2c(c1)OCCO2 | 109*
CCNc1nc2c(c(=O)n(Cc3ccccc3)c(=O)n2C)n1Cc1ccccc1 | -24
COCCCN1C(=O)C(=O)/C(=C(/O)c2ccc(C)cc2)C1c1ccccc1 (stereo unspecified) | -9
O=C1CSc2ccccc2N1Cc1ccc(F)cc1 | 37
N/C(=N/O)c1nc(N2CCCCC2)nc(N2CCCCC2)n1 | 89*
CCOc1ccc2[nH]c(=O)c(C(c3nnnn3Cc3ccco3)N3CCCC(C)C3)cc2c1 (stereo unspecified) | 25
CCOC(=O)C1=C(C)OC(N)=C(C#N)C1c1c(C)nn(-c2ccccc2)c1Cl (stereo unspecified) | -7
CCOC(=O)CN1C(=O)CSc2ccccc21 | 73*
Cc1ccc(-n2c(=O)c(C#N)cc3c(=O)n4ccccc4nc32)cc1 | 134*
C1CCN(c2nc(N3CCCCC3)nc(N3CCNCC3)n2)CC1 | -65
O=C(NCC(c1cccnc1)N1CCN(c2ccc(F)cc2)CC1)c1cccc(Cl)c1 (stereo unspecified) | 4
CSc1nc2ccccc2n1CC(=O)Nc1c(C)n(C)n(-c2ccccc2)c1=O | -12
Cc1cc(=O)n(CC(C)O)c(O)c1C#N (stereo unspecified) | -36
NS(=O)(=O)c1ccc(CCNC(=O)c2cccnc2)cc1 | -1
Cc1cc(C)cc(NC(=O)CN(C)S(=O)(=O)c2cccc3nsnc23)c1 | -40
CCn1c(SCC(=O)N2CCN(c3ccccc3)CC2)nnc1-c1cc2cc(Cl)ccc2o1 | 90*
COc1ccc(-n2c(SCC(N)=O)nnc2-c2ccccc2F)cc1 | -20
COc1ccc(CCNC(=O)CSc2nc(N)c3c(C)c(C)oc3n2)cc1OC | -15
O=C(CSc1nnc(-c2ccc(Cl)cc2)o1)N1CCN(c2ccccc2)CC1 | -2
O=C(c1ccc(F)cc1)N1CCN(Cc2ccccc2Br)CC1 | -17
Cc1csc(NC(=O)CCC(=O)N(CC(=O)NC2CCCC2)Cc2ccco2)n1 | -2
CC(=O)c1cccc(NC(=O)C=C(C)C)c1 | 1
Cc1ccc(S(=O)(=O)c2cc3c(=O)n4ccccc4nc3n(CC3CCCO3)c2=N)cc1 (stereo unspecified) | -4
C[C@@H]1C[C@H]2[C@@H]3CCC4=CC(=O)C=C[C@]4(C)[C@@]3(F)[C@@H](O)C[C@]2(C)[C@H]1C(=O)CO | -30
